Results as given in PubChem BioAssay AID1159580 (chemical genetic matrix, 2015).
Screen size: about 5,500 compounds; about 2,000 (36%) were called active. Roughly 18% stayed inconclusive and do not appear here. Cut-off read from the data, not from the text of the source: active = normalized growth mostly below about 0.91 (no sharp cut-off); inconclusive = no clear call, values can overlap the other calls; inactive = mostly above about 0.92. The list shows a part of the results.

Assay: chemical genetic growth profiling, strain panel (AID 1159580);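 note: tested at 20 µM; growth read once vehicle control cultures reached saturation at 30 °C; 1 = growth at the plate median or of vehicle wells; lower values mean less growth of the strain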
Conditions: growth OD
[1] = S. cerevisiae deletion strains, locus YAL013W, strain DEP1, hits give low values
[2] = S. cerevisiae deletion strains, locus YBR229C, strain ROT2, hits give low values
[3] = S. cerevisiae deletion strains, locus YDL101C, strain DUN1, hits give low values
[4] = S. cerevisiae deletion strains, locus YDR150W, strain NUM1, hits give low values
[5] = S. cerevisiae deletion strains, locus YEL061C, strain CIN8, hits give low values
[6] = S. cerevisiae deletion strains, locus YGR078C, strain PAC10, hits give low values
[7] = S. cerevisiae deletion strains, locus YGR229C, strain SMI1, hits give low values
[8] = S. cerevisiae deletion strains, locus YHR030C, strain SLT2, hits give low values
[9] = S. cerevisiae deletion strains, locus YHR087W, strain rtc3, hits give low values
[10] = S. cerevisiae deletion strains, locus YJR043C, strain POL32, hits give low values
[11] = S. cerevisiae deletion strains, locus YJR075W, strain HOC1, hits give low values
[12] = S. cerevisiae deletion strains, locus YKL190W, strain CNB1, hits give low values
[13] = S. cerevisiae deletion strains, locus YLR039C, strain RIC1, hits give low values
[14] = S. cerevisiae deletion strains, locus YLR058C, strain SHM2 (second series), hits give low values
[15] = S. cerevisiae deletion strains, locus YLR085C, strain ARP6, hits give low values
[16] = S. cerevisiae deletion strains, locus YLR262C, strain YPT6, hits give low values
[17] = S. cerevisiae deletion strains, locus YML094W, strain GIM5, hits give low values
[18] = S. cerevisiae deletion strains, locus YMR219W, strain ESC1, hits give low values
[19] = S. cerevisiae deletion strains, locus YMR307W, strain GAS1, hits give low values
[20] = S. cerevisiae deletion strains, locus YNL153C, strain GIM3, hits give low values
[21] = S. cerevisiae deletion strains, locus YNL298W, strain CLA4 (second series), hits give low values
[22] = S. cerevisiae deletion strains, locus YNL322C, strain KRE1, hits give low values
[23] = S. cerevisiae deletion strains, locus YNR030W, strain Alg12, hits give low values
[24] = S. cerevisiae deletion strains, locus YOL006C, strain TOP1, hits give low values
[25] = S. cerevisiae deletion strains, locus YPL055C, strain LGE1, hits give low values
[26] = S. cerevisiae deletion strains, locus YPL241C, strain CIN2, hits give low values
[27] = S. cerevisiae deletion strains, locus YPR135W, strain CTF4, hits give low values
[28] = S. cerevisiae deletion strains, locus YCL061C, strain MRC1, hits give low values
[29] = S. cerevisiae deletion strains, locus YMR263W, strain SAP30, hits give low values

Measured: normalized growth

c1ccc(CSC2=NCCCN2)cc1
inactive: [1] 1 | [2] 0.993 | [3] 1.01 | [4] 0.977 | [5] 1.02 | [6] 1.01 | [7] 1 | [8] 1.03 | [9] 1.01 | [10] 1.01 | [11] 0.997 | [12] 1 | [13] 0.993 | [14] 1.01 | [15] 1.04 | [16] 1.01 | [17] 1 | [18] 1.01 | [19] 1 | S. cerevisiae deletion strains, locus YNL128W, strain TEP1, hits give low values 1.02 | [20] 0.996 | [21] 1.05 | [22] 1.01 | [23] 1.02 | [24] 1.04 | [25] 0.984 | [26] 1.01 | [27] 1.08 | S. cerevisiae strains, strain wild type, hits give low values 1.01

COc1cc(Cl)c(NS(=O)(=O)c2cc(Br)c(Br)s2)c(OC)c1
inactive: S. cerevisiae deletion strains, locus YAR019C, strain CDC15, hits give low values 0.96 | S. cerevisiae deletion strains, locus YBL105C, strain PKC1, hits give low values 0.977 | S. cerevisiae deletion strains, locus YBR135W, strain CKS1, hits give low values 0.967 | S. cerevisiae deletion strains, locus YBR136W, strain MEC1, hits give low values 0.977 | S. cerevisiae deletion strains, locus YBR160W, strain CDC28, hits give low values 0.958 | S. cerevisiae deletion strains, locus YDL017W, strain CDC7, hits give low values 0.978 | S. cerevisiae deletion strains, locus YDL028C, strain MPS1, hits give low values 0.96 | [3] 0.977 | S. cerevisiae deletion strains, locus YDL108W, strain KIN28, hits give low values 0.957 | S. cerevisiae deletion strains, locus YDL132W, strain cdc53, hits give low values 0.954 | S. cerevisiae deletion strains, locus YDL214C, strain PRR2, hits give low values 0.916 | S. cerevisiae deletion strains, locus YDR052C, strain DBF4, hits give low values 0.988 | S. cerevisiae deletion strains, locus YDR054C, strain cdc34, hits give low values 0.953 | S. cerevisiae deletion strains, locus YDR226W, strain ADK1, hits give low values 0.962 | S. cerevisiae deletion strains, locus YDR477W, strain SNF1, hits give low values 0.904 | S. cerevisiae deletion strains, locus YER123W, strain YCK3, hits give low values 0.898 | S. cerevisiae deletion strains, locus YER133W, strain GLC7, hits give low values 0.918 | S. cerevisiae deletion strains, locus YFL009W, strain cdc4, hits give low values 0.948 | S. cerevisiae deletion strains, locus YFL029C, strain CAK1, hits give low values 0.956 | S. cerevisiae deletion strains, locus YFR003C, strain YPI1, hits give low values 0.973 | S. cerevisiae deletion strains, locus YFR019W, strain FAB1, hits give low values 0.964 | S. cerevisiae deletion strains, locus YFR028C, strain CDC14, hits give low values 0.949 | S. cerevisiae deletion strains, locus YGR040W, strain KSS1, hits give low values 0.888 | S. cerevisiae deletion strains, locus YGR052W, strain FMP48, hits give low values 0.923 | S. cerevisiae deletion strains, locus YGR092W, strain DBF2, hits give low values 0.831 | S. cerevisiae deletion strains, locus YHR079C, strain IRE1, hits give low values 0.905 | S. cerevisiae deletion strains, locus YHR082C, strain KSP1, hits give low values 0.924 | S. cerevisiae deletion strains, locus YHR205W, strain SCH9, hits give low values 0.933 | S. cerevisiae deletion strains, locus YIL147C, strain SLN1, hits give low values 0.961 | S. cerevisiae deletion strains, locus YJL095W, strain BCK1, hits give low values 0.885 | S. cerevisiae deletion strains, locus YJL128C, strain PBS2, hits give low values 0.923 | S. cerevisiae deletion strains, locus YJL157C, strain FAR1, hits give low values 0.919 | S. cerevisiae deletion strains, locus YJR016C, strain ILV3, hits give low values 0.972 | S. cerevisiae deletion strains, locus YJR066W, strain TOR1 (second series), hits give low values 0.858 | S. cerevisiae deletion strains, locus YJR066W, strain TOR1, hits give low values 0.896 | S. cerevisiae deletion strains, locus YKL048C, strain ELM1, hits give low values 0.969 | S. cerevisiae deletion strains, locus YKL067W, strain YNK1, hits give low values 0.9 | S. cerevisiae deletion strains, locus YKL101W, strain HSL1, hits give low values 0.917 | S. cerevisiae deletion strains, locus YKL193C, strain SDS22, hits give low values 0.959 | S. cerevisiae deletion strains, locus YKL203C, strain TOR2, hits give low values 0.986 | S. cerevisiae deletion strains, locus YLR133W, strain CKI1, hits give low values 0.959 | S. cerevisiae deletion strains, locus YLR403W, strain SFP1, hits give low values 0.922 | S. cerevisiae deletion strains, locus YML070W, strain DAK1, hits give low values 0.916 | S. cerevisiae deletion strains, locus YMR001C, strain CDC5, hits give low values 0.969 | S. cerevisiae deletion strains, locus YMR205C, strain PFK2 (second series), hits give low values 0.948 | S. cerevisiae deletion strains, locus YMR277W, strain FCP1, hits give low values 0.946 | S. cerevisiae deletion strains, locus YNL006W, strain LST8, hits give low values 0.955 | S. cerevisiae deletion strains, locus YNL020C, strain ARK1, hits give low values 0.931 | S. cerevisiae deletion strains, locus YNL161W, strain CBK1, hits give low values 0.97 | S. cerevisiae deletion strains, locus YNL183C, strain NPR1, hits give low values 0.904 | S. cerevisiae deletion strains, locus YNL207W, strain RIO2, hits give low values 0.962 | S. cerevisiae deletion strains, locus YNL222W, strain SSU72, hits give low values 0.95 | S. cerevisiae deletion strains, locus YNL307C, strain MCK1 (second series), hits give low values 0.902 | S. cerevisiae deletion strains, locus YOL078W, strain AVO1, hits give low values 0.96 | S. cerevisiae deletion strains, locus YOL136C, strain PFK27, hits give low values 0.901 | S. cerevisiae deletion strains, locus YOR061W, strain CKA2, hits give low values 0.912 | S. cerevisiae deletion strains, locus YOR119C, strain RIO1, hits give low values 0.918 | S. cerevisiae deletion strains, locus YOR231W, strain MKK1, hits give low values 0.908 | S. cerevisiae deletion strains, locus YOR329C, strain SCD5, hits give low values 0.965 | S. cerevisiae deletion strains, locus YPL031C, strain PHO85, hits give low values 0.894 | S. cerevisiae deletion strains, locus YPL153C, strain RAD53, hits give low values 0.866 | S. cerevisiae deletion strains, locus YPL204W, strain HRR25, hits give low values 0.868 | S. cerevisiae deletion strains, locus YPL209C, strain IPL1, hits give low values 0.976 | S. cerevisiae deletion strains, locus YPR025C, strain CCL1, hits give low values 0.968 | S. cerevisiae deletion strains, locus YPR106W, strain ISR1, hits give low values 0.954 | S. cerevisiae deletion strains, locus YPR111W, strain DBF20, hits give low values 0.938 | S. cerevisiae deletion strains, strain NNK1, hits give low values 0.975 | S. cerevisiae deletion strains, strain TSCII, hits give low values 0.963
active: [8] 0.664 | S. cerevisiae deletion strains, locus YLR113W, strain HOG1, hits give low values 0.815 | S. cerevisiae deletion strains, locus YPL256C, strain CLN2, hits give low values 0.856

COc1ccc(OC)c(S(=O)(=O)NCc2c(F)cccc2Cl)c1
inactive: [1] 0.994 | [2] 1.01 | [28] 1.01 | [3] 1.02 | [4] 0.985 | [5] 1.04 | [6] 1.02 | [8] 1.02 | [9] 1 | [11] 1.01 | [12] 1.01 | [13] 0.928 | [14] 1.02 | [15] 1.02 | [16] 0.893 | [17] 0.992 | [18] 1.01 | [29] 1.01 | [19] 1.09 | [20] 0.993 | [21] 1.02 | [22] 1.01 | [23] 1.02 | [24] 0.98 | [25] 1.02 | [26] 1.01 | [27] 1.01

O=S(=O)(c1cc(Br)c(Br)s1)N1CCCCC1
inactive: [1] 1.01 | [2] 0.993 | [28] 0.967 | [3] 0.963 | S. cerevisiae deletion strains, locus YDL134C, strain PPH21, hits give low values 1.02 | [4] 1.01 | [5] 1.01 | [6] 1.01 | [7] 0.984 | [8] 1.14 | [9] 1.03 | [10] 0.964 | [11] 1.01 | [12] 1.02 | [13] 0.942 | [14] 1.01 | [15] 1.02 | [16] 0.991 | [17] 1 | [18] 1 | [29] 1 | [20] 0.955 | [21] 1.02 | [22] 1.02 | [23] 1.03 | [25] 0.946 | [26] 1 | [27] 1.04
